Data taken from PubChem BioAssay (EPA / NIEHS).
Active and inactive are the calls of the source. How the source made its calls: active means hit-call score of the fitted dose curve at least 0.9, where 1 is the maximum; inactive means score below 0.9.

Read-out: TIMP metallopeptidase inhibitor 2 (TIMP2), TIMP2 (gene 7077)
Assay: BSK_KF3CT_TIMP2: BioMAP Diversity Plus: KF3CT Assay for TIMP metallopeptidase inhibitor 2 (TIMP2) Biomarker Activity (AID 2283071)
Conditions: primary human keratinocytes with fibroblasts; actives raise or lower the signal
Protocol: BSK_KF3CT is a cell-based, multiplexed-readout assay that uses keratinocytes and foreskin fibroblasts, a human skin primary cell co-culture, with measurements taken at 24 hours after chemical dosing in a 96-well plate.BSK_KF3CT_TIMP2 is an assay component measured in the BSK_KF3CT assay. It measures TIMP-2 antibody related to regulation of gene expression using ELISA technology.Data from the assay component BSK_KF3CT_TIMP2 was analyzed into 1 assay endpoint. This assay endpoint, BSK_KF3CT_TIMP2, was analyzed with bidirectional fitting relative to DMSO as the negative control and baseline of activity. Using a type of binding reporter, gain or loss-of-signal activity can be used to understand changes in the signaling as they relate to the gene TIMP2. Furthermore, this assay endpoint can be referred to as a primary readout, because this assay has produced multiple assay endpoints where this one serves a signaling function. To generalize the intended target to other relatable targets, this assay endpoint is annotated to the protease inhibitor intended target family, where the subfamily is metalloproteinase inhibitor.
The levels of cell surface (or secreted, indicated by the prefix "s") biomarker endpoints were measured by ELISA. Overt cytotoxicity to cells in confluent adherent cultures (all systems other than the BT system) was assessed by measuring total protein levels using sulforhodamine B (SRB) staining in parallel cultures at the time of biomarker measurements, indicated as SRB endpoints. For proliferation assays for adherent cell types, individual cell types are cultured at sub-confluence and relative cell numbers quantified by SRB staining at time points optimized for each system (48 h: 3C and CASM3C systems; 72 h: BT and HDF3CGF systems; 96 h: SAg system). SRB was performed by staining cells with 0.1% SRB after fixation with 10% TCA and reading wells at 560 nm.Viability and proliferation of PBMC (T cells) was quantified by Alamar Blue reduction for the SAg and BT systems. For PBMC viability (referred to as PBMC Cytotoxicity within the assay endpoint names), cells were plated (75,000/well in a 96-well plate) and then chemical samples added for 1 h before addition of activators, SEB and TSST-1 (20 ng/mL final concentration each). Cells were incubated for 90 h. Then, Alamar Blue (20 uL/well) (Invitrogen, Cat DAL1100) was added for 6 h, and the plates were read with a fluorescence microplate reader at 546/580 nm (excitation/emission). For PBMC proliferation, cells were plated and activated as above but incubated for only 16 h prior to addition of Alamar Blue. Plates were read after 6 h.

| Structure (SMILES) | outcome | AC50 |
| --- | --- | --- |
| Nc1cccc(N)c1 | inactive |  |
| CC(C)CCCCCCCOC(=O)CCCCC(=O)OCCCCCCCC(C)C | inactive |  |
| C=CC(=C)CCC=C(C)C | inactive |  |
| COc1ccc(-n2nc(C(F)F)cc2-c2ccc(S(C)=O)cc2)cc1 (stereo not given) | inactive |  |
| COCCOCCOCCOC | inactive |  |
| O=C1CCCCCN1 | inactive |  |
| COc1cccc(-c2ccc(/C=C\CN3CCCCCC3)cc2Cl)c1 |  | 33.2 µM (active) |
| COCCOc1cc2cc(C(=O)NC3CCN(C(C)C)CC3)n(CC(=O)Nc3ccc(Cl)cn3)c2cn1 | inactive |  |
| O=C1OC(=O)C2C3C=CC(C3)C12 (stereo not given) | inactive |  |
| CCCCCCCCCCCCc1ccccc1 | inactive |  |
| CC(=O)OCCC(C)C | inactive |  |
| O=C(O)c1cccc(Oc2ccccc2)c1 | inactive |  |
| Cn1c(=O)c2c(ncn2C)n(C)c1=O | inactive |  |
| Nc1nc2ncc(CNc3ccc(C(=O)N[C@@H](CCC(=O)O)C(=O)O)cc3)nc2c(=O)[nH]1 | inactive |  |
| O=C(O)CCN(C1(C(=O)NO)CCCC1)S(=O)(=O)c1ccc(Oc2ccc(F)cc2)cc1 | inactive |  |
| CC(C)=CCC/C(C)=C/CO | inactive |  |
| CCCN(C1CCN(C(=O)C2CCNCC2)CC1)[C@@H]1CCc2ccc(OC)cc2C1 | inactive |  |
| Cc1c(-c2cccnc2)c2ccccc2n1CCCCC(=O)O | inactive |  |
| C1N2CN3CN1CN(C2)C3 | inactive |  |
| CCCCC(CC)COC(=O)c1ccc(C(=O)OCC(CC)CCCC)cc1 (stereo not given) | inactive |  |

| Structure (SMILES) | outcome | AC50 |
| --- | --- | --- |
| O=C(CCCCCCCCc1cccnc1)N1CCC(C=C(c2ccccc2)c2ccccc2)CC1 |  | 10.8 µM (active) |
| CCCCCCCCO | inactive |  |
| Oc1ccc2c(c1)-c1ccccc1C2 | inactive |  |
| CC(C)c1cccc(C(C)C)c1N1C(=O)c2ccc(O)cc2C1=O |  | 29.2 µM (active) |
| COC(=O)c1c(Cl)c(Cl)c(C(=O)OC)c(Cl)c1Cl | inactive |  |
| CCNc1ccccc1 | inactive |  |
| CNCc1ccc(NC(=O)c2c[nH]c3c2C(=O)CCC3)cc1 | inactive |  |
| Clc1nc(Cl)c(Cl)c(Cl)c1Cl | inactive |  |
| O=C(OC[C@H]1O[C@@H](OC(=O)c2cc(O)c(O)c(OC(=O)c3cc(O)c(O)c(O)c3)c2)[C@H](OC(=O)c2cc(O)c(O)c(OC(=O)c3cc(O)c(O)c(O)c3)c2)[C@@H](OC(=O)c2cc(O)c(O)c(OC(=O)c3cc(O)c(O)c(O)c3)c2)[C@@H]1OC(=O)c1cc(O)c(O)c(OC(=O)c2cc(O)c(O)c(O)c2)c1)c1cc(O)c(O)c(OC(=O)c2cc(O)c(O)c(O)c2)c1 |  | 2.92 µM (active) |
| CCC(C)(C)C(=O)O[C@H]1C[C@@H](C)C=C2C=C[C@H](C)[C@H](CC[C@@H]3C[C@@H](O)CC(=O)O3)[C@H]21 |  | 30.8 µM (active) |
| CC(O)CN(CCN(CC(C)O)CC(C)O)CC(C)O (stereo not given) | inactive |  |
| CC/C(=C\C(=N/O)C(N)=O)C(C)[N+](=O)[O-] (stereo not given) | inactive |  |
| CCOC(=O)c1ccc(C2CCC(NC[C@H](O)COc3ccc(O)c(NS(C)(=O)=O)c3)CC2)cc1 (stereo not given in full) | inactive |  |
| CC(C)=CCC/C(C)=C\CO | inactive |  |
| CC1(C)C(=O)N(Br)C(=O)N1Br | inactive |  |
| C=CCCCCCCCCC(=O)O | inactive |  |
| CC[C@H]1CC[C@H](NCc2cc3c(cc2OC)[C@H]2C[C@H]2C(=O)N3C)[C@H](c2ccccc2)N1 | inactive |  |
| CC(C)CCCCCCOC(=O)c1ccc(C(=O)OCCCCCCC(C)C)c(C(=O)OCCCCCCC(C)C)c1 | inactive |  |
| O=P(OC(CCl)CCl)(OC(CCl)CCl)OC(CCl)CCl | inactive |  |
| CC(C)=CCCC(C)=CC=O | inactive |  |
